# Screens (PubChem)
# This is a sample that favours compounds with a hit; in the whole collection about 19% have one here.
# HT1080 IDH1KD tx: qHTS for induction of synthetic lethality in tumor cells producing 2HG: qHTS for the HT-1080-IDH1KD cell line; HT-1080 IDH1 knockdown viability, ATP luminescence, 48 h; Potency, µM (doses to about 46.1 µM), for the others: at the highest dose activity, negative = toxicity, hits mostly cytotoxic; actives 2% (n = 360,000); AID 686971, 2013;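 note: 0% = DMSO wells and -100% = cell-free medium wells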
#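 Using the IDH1-knockdown HT-1080 line run in the same batch and compound series as the NT line, viability after 48 h at 37 °C was determined by CellTiter-Glo luminescence and expressed as % activity.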
# KB-V1 MDR tox: qHTS assay for MDR1-selective chemotherapeutics: Primary screen using the drug-selected MDR subline cells KB-V1; KB-V1 MDR cells viability, CellTiter-Glo, 72 h; Potency, µM (highest dose often 46.1 µM), usual class: cytotoxic; actives 3.4% (n = 400,000); AID 1347076, 2019; note: nearly all actives have a fitted effect of over 60% in size
#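 KB-V1 MDR subline cells in DMEM (phenol-red free, 10% FBS) exposed to compounds in qHTS concentration series for 72 h at 37 degrees C. Viability read by CellTiter-Glo luminescence; concentration-effect curves fitted after normalization and correction.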
# KB-3-1 tox: qHTS assay for MDR1-selective chemotherapeutics: Primary screen using the parental adenocarcinoma cell KB-3-1; KB-3-1 viability, CellTiter-Glo ATP luminescence, 72 h; Potency, µM (doses to about 46.1 µM), usual class: cytotoxic; actives 1.4% (n = 400,000); AID 1347075, 2019; note: nearly all actives have a fitted effect of over 60% in size
#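 Cytotoxicity in the drug-sensitive parental line KB-3-1 was scored as loss of CellTiter-Glo luminescence following 72 h incubation with compound. Values come from curve fitting of normalized concentration-response data.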
# DT40 TDP1 CPT: qHTS for Inhibitors of human tyrosyl-DNA phosphodiesterase 1 (TDP1): qHTS in cells in presence of CPT; chicken DT40 Tdp1-/-;hTDP1 cells + 20 nM CPT, ATP luminescence, 48 h; Potency, µM (series often up to 46.2 µM), for inactives: at the top dose activity change, negative = growth inhibition, actives largely listed as inhibitors; AID 686979, 2013; actives 12% (n = 420,000); note: nearly all actives have a fitted effect of over 55% in size
#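 Chicken DT40 Tdp1-/- cells stably complemented with human TDP1 were seeded at 400 cells/well in medium containing 20 nM camptothecin, exposed to pin-transferred compounds, and grown at 37 °C for at least 48 hr. Viability was read as ATP luminescence.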
# HT1080NT lethal: qHTS for induction of synthetic lethality in tumor cells producing 2HG: qHTS for the HT-1080-NT fibrosarcoma cell line; HT-1080-NT fibrosarcoma viability, CellTiter-Glo ATP luminescence, 48 h; Potency, µM (titrated, usually from 46.1 µM), without a hit: top-dose activity, negative = less viability, most hits filed as cytotoxic; actives 1.6% (n = 360,000); AID 686970, 2013;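 note: NT is the 2HG producing partner of a matched IDH1 knockdown line; 0% = DMSO-treated cells and -100% = media-only wells without cells; nearly all actives have a fitted effect of over 55% in size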
#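 Compounds were tested in concentration-response format on HT-1080-NT cells for 48 hours at 37 degrees C. Cell viability came from CellTiter-Glo luminescence; curves were classified by r2, response magnitude and activity.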
# TDP1 cell noCPT: qHTS for Inhibitors of human tyrosyl-DNA phosphodiesterase 1 (TDP1): qHTS in cells in absence of CPT. Potency, µM (highest dose often 46.2 µM), inactives show top-dose activity change, negative = growth inhibition, actives largely listed as inhibitors. actives 15% (n = 420,000). DT40 Tdp1-/- hTDP1 cells, no CPT, ATP luminescence, 48 h. AID 686978, 2013; note: nearly all actives have a fitted effect of over 55% in size
#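 A cellular qHTS used chicken DT40 cells lacking endogenous Tdp1 but carrying stably transfected human TDP1. Compounds were applied without camptothecin, and cell growth kinetics were judged by ATP-dependent luminescence after ≥48 hr.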
# * = called active by the depositor; i = inactive; ? = inconclusive; . = no result shown. Calls come from the whole dose curve; as a rule, active = well fitted curve in the direction sought with a large enough effect; inconclusive = small, poorly fitted or top-dose-only effect, or another doubt; inactive = no such curve, though single readings can be large; an effect the other way counts as inactive or inconclusive. Unless noted, % is set by controls: 0 for no effect and ±100 for the full control effect; potency is the fitted concentration of half-maximal effect.
SMILES,HT1080 IDH1KD tx,KB-V1 MDR tox,KB-3-1 tox,DT40 TDP1 CPT,HT1080NT lethal,TDP1 cell noCPT
Cc1ccccc1OCC(=O)Nc1cccc(NC(=O)c2ccco2)c1,0.3%,i,i,?,2.0%,?
CCN(CC)c1cccc(OC2=NS(=O)(=O)c3ccccc32)c1,0.3%,i,i,8.2µM*,-4.2%,16.4µM*
COC(=O)Cc1c(C)c2ccc3c(c2oc1=O)CN(Cc1ccccc1Cl)CO3,.,i,i,?,.,?
O=C(c1cc(-c2ccccc2)nc2ccccc12)N1CCOCC1,-3.9%,i,i,3.4%,9.0%,-7.6%
CSC(=NC(C)c1ccccc1)NS(=O)(=O)c1cccs1 (configuration not stated),-6.4%,23.1µM*,?,-17.8%,-3.5%,?
COc1ccc(CNC(=O)COC(=O)c2ccc(S(=O)(=O)N3CCOCC3)cc2)cc1,21.2%,i,i,0.2%,15.2%,-26.4%
CCn1c(CNC(=O)c2ccccc2Br)nnc1SCC(=O)Nc1nncs1,19.8%,i,i,-5.7%,18.5%,-12.3%
c1ccc(-c2csc(Nc3ccccn3)n2)cc1,-25.4%,i,i,-17.4%,-11.1%,?
Cc1ccc(-c2nnc(Nc3ccccc3)c3ccccc23)cc1S(=O)(=O)N1CCN(C)CC1,.,i,i,?,.,?
Cc1ccc(Nc2c(-c3ccsc3)nc3cccc(C)n23)cc1,-22.7%,i,?,16.4µM*,-27.9%,?
CC1CCCC(C)N1C(=O)CSc1nnc(-c2c[nH]c3ccccc23)o1 (configuration not stated),-1.9%,i,i,?,-2.0%,16.4µM*
CN(Cc1ccc(Cl)cc1Cl)C(=O)CCNC(=O)c1ccco1,3.6%,i,i,-9.7%,2.4%,-21.7%
CC(=O)c1ccc(NC(=O)Nc2nnc(N3CCCC(C)C3)s2)cc1 (configuration not stated),.,i,i,6.51µM*,.,18.4µM*
Cn1cncc1C#Cc1ccc2cc(CCO)oc(=O)c2c1,12.6%,i,i,2.7%,11.5%,-17.7%
COC(=O)c1ccc(NC(=O)CSc2cn(CC(=O)N3CCCCCC3)c3ccccc23)cc1,.,.,.,?,.,18.4µM*
COc1cccc(NC(=O)C2CCC2)c1,0.6%,i,i,-4.0%,3.0%,-1.5%
Cc1nc(SCCOc2ccccc2F)[nH]c(=O)c1Cc1ccccc1,29.4%,i,i,-3.3%,16.5%,?
COC(CNC(=O)C1CCCN1C(=O)OCc1ccccc1)OC (configuration not stated),3.5%,i,i,-14.6%,15.1%,-7.8%
O=C1C2C(c3ccccc3)CC=CC2[C@H](c2ccc3ccccc3c2)N1Cc1ccccc1 (some centres not stated),-6.1%,i,?,20.6µM*,-3.3%,23.1µM*
O=C(CCc1nnc2n(Cc3ccccc3)c(=O)c3ccccc3n12)NCCN1CCOCC1,0.5%,i,i,?,4.9%,?
